An excerpt weighted towards active compounds, which were near 19% of everything screened.
TDP1 cell CPT: DT40-hTDP1 cell growth loss with CPT; chicken DT40 Tdp1-/-;hTDP1 cells + 20 nM CPT, ATP luminescence, 48 h; Potency, µM (doses to about 46.2 µM), hits mostly inhibitors; 12% of 420,000 active; AID 686979; further: nearly all actives have a fitted effect of over 55% in size
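Cell growth measured by CellTiter-Glo luminescence after a minimum 48 h, 37 C compound exposure with 20 nM CPT in Tdp1-knockout DT40 cells stably expressing hTDP1, seeded 400/well; qHTS titration format.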
SW480 rereplic: DNA re-replication induction in SW480 cells; SW480 DNA re-replication, Hoechst DNA content imaging, 48 h; Potency, µM (top dose mostly 46.1 µM), actives largely listed as activators; 1.8% of 340,000 active; AID 624297; further: nearly all actives have a fitted effect of over 55% in size
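Readout is total intensity of Hoechst-stained nuclei, excited at 405 nm and collected at 500-530 nm. Compound treatment lasted 48 hr at 37 C in 5% CO2 before staining.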
TDP1 cell noCPT: qHTS for Inhibitors of human tyrosyl-DNA phosphodiesterase 1 (TDP1): qHTS in cells in absence of CPT; DT40 Tdp1-/- hTDP1 cells, no CPT, ATP luminescence, 48 h; Potency, µM (top dose mostly 46.2 µM), actives largely listed as inhibitors; 15% of 420,000 active; further: nearly all actives have a fitted effect of over 55% in size
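No-CPT arm: Tdp1-/-;hTDP1 DT40 cells (400/well) plus compounds, incubated ≥48 hr at 37 °C. Readout CellTiter-Glo luminescence.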
MCF10A rerep: inducers of DNA re-replication in MCF 10A breast cells; MCF 10A DNA re-replication, Hoechst nuclear intensity, 48 h; Potency, µM (highest dose often 46.1 µM), hits mostly activators; 2.9% of 350,000 active; further: nearly all actives have a fitted effect of over 50% in size
IL1B secr inh: blocks inflammasome-driven IL-1 beta release; THP-1 LPS/ATP IL-1B secretion, AlphaLISA, 16 h; stronger effect = lower value; activity change, % at 57.5 µM; 4.7% of 360,000 active; AID 743279; in the data active means activity change below about -50%; inconclusive means mostly about -30% to -49%
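Secreted IL-1B measured by AlphaLISA bead assay after 16 h compound exposure of THP-1 cells; compounds (final up to 57.5 uM) added 1 h before LPS (250 ng/mL) and ATP (1.25 mM) stimulation; lower signal means less secretion.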
BCR signal inh: chronic active BCR signaling inhibition; ABC-DLBCL IkBa-CBG/CBR reporter, luminescence ratio, 4 h; 0.05% of 340,000 active; Potency, µM (highest dose often 46.1 µM), usual class: inhibitors; active means well fitted inhibition curve with a large enough effect in the signal ratio, with a control signal flat, not every such curve was filed as active; inconclusive means small, poorly fitted or top-dose-only effect, or effect the other way, or a change in a side signal; the % refers to the signal ratio
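TMD8 ABC-DLBCL cells carrying doxycycline-inducible green luciferase fused to IkappaBalpha plus unfused red luciferase were exposed to compounds (up to 46 uM) for 4 hrs at 37C. Activity came from the overlap-corrected green/red luminescence ratio.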
Numbers stand for hits; i = inactive; ? = inconclusive; nt = no result shown; [ ] = remark or other dose. Unless noted, the call rests on the fitted dose curve; in most records, active means well fitted curve in the direction sought with a large enough effect; inconclusive means small, poorly fitted or top-dose-only effect, or another doubt; inactive means no such curve, though single readings can be large; an effect the other way counts as inactive or inconclusive.

SMILES	TDP1 cell CPT	SW480 rereplic	TDP1 cell noCPT	MCF10A rerep	IL1B secr inh	BCR signal inh
CC(=O)c1cccc(OCc2cc(C(=O)NCc3nc(C)c(C)s3)no2)c1	?	i	?	i	i	i
Cc1cccc(N(Cc2ccccc2)C(=O)c2cc(S(=O)(=O)N3CCOCC3)ccc2Cl)c1	15µM	i	15µM	?	?	?
CCCn1c2ccccc2c2cnn(CC(=O)NCCCOC)c(=O)c21	i	i	i	i	i	i
Cc1ccc(NC(=O)c2cc(-c3cccs3)nc3ccccc23)c(C)c1	i	nt	?	nt	nt	nt
Cc1ccc([N+](=O)[O-])c2cccnc12	i	i	i	i	i	i
CCOC(=O)Cn1nc(-c2ccccc2)c(-c2ccccc2)nc1=O	i	i	i	i	i	i
Nc1ccc(CC(N)c2csc(Nc3cc(Oc4ccccc4)ncn3)n2)cc1 (stereo not given)	?	nt	23µM	nt	-85	nt
CNCCC(=O)N1c2ccccc2CCc2ccc(NC(=O)OC)cc21	?	i	?	i	i	i
CN(C)c1ccc(/C=C/C(=O)c2ccc3c(c2)OCO3)cc1	23.1µM	?	16.4µM	?	-91.7	i
C=CC[C@@H](CC(=O)N(CCO)Cc1ccccc1)C(=O)N[C@H](COC(=O)[C@H](CC=C)CC(=O)OC(C)(C)C)Cc1c[nH]c2ccccc12	23µM	i	16µM	?	-59	?
COC(=O)[C@@]12CCCCN1[C@H](c1ccc(-c3ccc(OC)cc3)cc1)[C@@H]1C(=O)N(C)C(=O)[C@@H]12	21µM	i	21µM	i	i	i
Cc1cc(/C=N/NC(=O)c2cccs2)c(C)n1-c1ccccc1	16µM	i	13µM	?	i	?
CCOC(=O)[C@H]1NN=C(C(=O)OC)[C@@H]1c1ccccc1	i	?	i	?	i	i
CCc1cccc(CC)c1NC(=O)C(CC)n1nc(C)n2c(cc3cc(C)ccc32)c1=O (stereo not given)	?	nt	20.6µM	nt	nt	nt
CCOc1cc(/C=N/O)cc(Br)c1OCc1ccc(Cl)cc1	?	?	?	11µM	-78	i
COc1cc(NC(=O)COn2nnc3ccc(S(C)(=O)=O)cc32)cc(OC)c1	i	i	i	i	i	?
CC(C)(C)C1CCc2nc(NC(=O)COc3ccc(F)cc3)sc2C1 (stereo not given)	?	nt	20.6µM	nt	nt	nt
CCOC(=O)C1=CC[C@H]2c3c(c4ccccc4n3C)C(=O)C1N2C(=O)OC(C)(C)C	?	i	?	i	i	i
Cn1c(SCc2c(F)cccc2Cl)nc2ccccc2c1=O	i	i	i	i	i	i
CC(C)C(=O)N1CCN(c2ccccc2NC(=O)c2ccc3c(c2)OCCO3)CC1	i	i	i	i	i	nt
COc1cccc(N2C(=O)CSC23C(=O)N(CC(=O)Nc2cccc(Cl)c2)c2ccccc23)c1 (stereo not given)	18µM	nt	?	nt	nt	nt
CCC(OC(=O)C(C)N1C(=O)C(=O)c2ccccc21)C(=O)Nc1ccccc1OC (stereo not given)	4.61µM	i	5.8µM	?	i	?
COc1ccc(Cn2c(O)c(C=Nc3ccccc3C(=O)O)c3ccccc3c2=O)cc1	15µM	i	10µM	?	i	?
CCC(C(=O)Nc1ccc(C(C)C)cc1)n1nc(C)n2c(cc3cc(C)ccc32)c1=O (stereo not given)	23.1µM	nt	?	nt	nt	nt
CCOC(=O)c1cc(CC)sc1NC(=O)c1ccc([N+](=O)[O-])c(N2CCOCC2)c1	i	i	i	i	i	i
SMILES	TDP1 cell CPT	SW480 rereplic	TDP1 cell noCPT	MCF10A rerep	IL1B secr inh	BCR signal inh
COC(=O)c1c(NC(=O)CCS(=O)(=O)c2ccccc2)sc2c1CCN(C)C2	5.8µM	?	3.7µM	?	?	i
CCCC[C@@H](CNC)NC[C@H](Cc1ccc(O)cc1)NCCc1ccc(OCC)cc1	5.2µM	?	3.3µM	?	i	?
Cc1ccc(NC(=O)c2sc(N)nc2-c2ccccc2)cc1C	i	i	?	i	i	i
CCCCNC(=O)c1nc(-c2ccccc2)oc1-c1ccc(Cl)cc1	?	nt	?	nt	i	nt
COc1ccc(NC(=O)C(CC(C)C)NS(=O)(=O)c2ccc3c(c2)oc(=O)n3C)cc1Cl (stereo not given)	i	nt	i	nt	nt	nt
CN(Cc1ccccc1F)C(=O)CN1CCN(S(=O)(=O)c2ccc3c(c2)OCCCO3)CC1	?	i	?	i	i	i
Cc1ccc2cc3cc(C(=O)N4CCN(c5ccc(Cl)cc5)CC4)oc3nc2c1	i	nt	i	nt	nt	nt
C[C@@H]1CN([C@H](C)CO)C(=O)c2cc(Br)cnc2O[C@H]1CN(C)C(=O)Cc1ccccc1	i	nt	i	nt	i	nt
COc1ccc(C(=O)NCC(c2cccnc2)N2CCc3ccccc3C2)cc1 (stereo not given)	11.6µM	nt	20.6µM	nt	nt	nt
Cc1occc1C(=O)Nc1ccc([N+](=O)[O-])cc1Br	1.3µM	?	29µM	i	i	i
Cc1cc(C)c2sc(N(CCCN(C)C)C(=O)c3ccc(S(=O)(=O)N4CCc5ccccc5C4)cc3)nc2c1	nt	nt	nt	nt	nt	i
O=C(O)Cc1cccc2ccccc12	i	?	?	i	i	i
COc1ccc(S(=O)(=O)Nc2ccc3c(c2)C(=O)N([C@H](C)CO)C[C@H](C)[C@@H](CN(C)C(=O)Nc2ccc(F)cc2)OCCCC[C@H](C)O3)cc1	?	nt	23.1µM	nt	i	nt
O=C1/C(=C\c2cccs2)N=C(c2cccs2)N1Nc1ccccc1	i	?	i	i	-61	?
CCOc1ccc(OCC)c(NC(=O)C2CCN(S(=O)(=O)c3c(C)[nH]c(=O)[nH]c3=O)CC2)c1	18µM	?	?	i	i	i
C[C@H]1CN([C@@H](C)CO)C(=O)CCCn2nncc2CO[C@@H]1CN(C)S(=O)(=O)c1ccc(-n2cccn2)cc1	i	nt	i	nt	i	nt
O=C(O)c1ccccc1C(=O)c1ccc(Br)s1	i	i	i	i	i	i
COc1cc(CCC(=O)OCC(=O)N2CCc3ccccc32)cc(OC)c1OC	i	i	i	i	i	i
Cc1ccc(C(C)C)c(OCCSc2nc3ccccc3n2CC(O)CO)c1 (stereo not given)	13µM	nt	16.4µM	nt	nt	nt
CC1CCc2sc(C(=O)N/N=C/c3ccc(O)cc3)cc2C1 (stereo not given)	?	i	?	?	?	i
CCNc1ncc2nc(C)c(=O)n(Cc3cccc(OC)c3)c2n1	i	nt	?	nt	nt	nt
O=C(NCc1ccccc1)C(=O)Nc1c2c(nn1-c1ccccc1)CSC2	16µM	nt	18µM	nt	nt	i
CCN(CC)CCNC(=O)c1ccc(NC(=O)c2cn(-c3ccc(F)cc3)nc2-c2cccc(OC)c2)cc1	?	i	?	?	-90	i
